Reference: PubChem BioAssay AID2717 (Broad Institute, 2010)
Screen size: about 300,000 compounds; about 3,200 (1.1%) were called active. The full list was thinned out, with actives kept by preference. Values without a mark were called inactive. Rule as the data show it: active = inhibition above about 75%; inconclusive = no clear call, values can overlap the other calls; inactive = below that; tested in HMLE shEcad cells.

test: cancer stem cell viability inhibitors, primary screen, luminescence (AID 2717); details: cancer stem cell-like cells viability, at 7.5 µM, hits give high values

Structure (SMILES)	inhibition
O=C(COc1ccc(F)cc1Br)NCC1COc2ccccc2O1 (configuration not stated)	6.88%
N#Cc1nc(-c2cccc3ccccc23)oc1N	8.01%
COc1ccc(/C=C/C(=O)OCC(=O)NC2CCCCCC2)cc1OC	-6.85%
COc1ccc(NC(=O)COC(=O)c2ccc(NS(=O)(=O)/C=C/c3ccccc3)cc2)cc1	-2.32%
COc1cc(OC)cc(C(=O)NCC(=O)OCC(=O)NC(C)CCc2ccccc2)c1 (configuration not stated)	-13.2%
COc1ccc(N(CCC(=O)NCCc2ccccc2)S(=O)(=O)c2ccc(C)cc2C)cc1	0.378%
COc1ccc(-c2c(C#Cc3ccccc3)c3ccccc3n2C)cc1	3.8%
O=C(O)CSc1c2c(nc3cc(C(=O)Nc4cccc(C(F)(F)F)c4)ccc13)CCCC2	14.3%
O=C(COc1ccc(Br)cc1F)NCC1(N2CCCCC2)CCCCC1	1.3%
Cc1ccc(CNC(=O)CC(NC(=O)c2ccccc2)c2ccccc2)cc1 (configuration not stated)	-10.4%
COC(=O)c1ccc(C)c(NC(=O)Cn2c(C)csc2=O)c1	13.1%
CCCCCCc1cc2cc(-c3nnc(-c4ccccc4)o3)c(=O)oc2cc1O	118% (active)
O=c1c(-c2cccc(Cl)c2)c[nH]n1-c1ccccc1	6.17%
Cc1ccc(NS(=O)(=O)c2ccc(C(C)C)cc2)cc1S(=O)(=O)N1CCOCC1	-16.7%
COC(=O)C1CCN(C(=O)COC(=O)c2cc(S(=O)(=O)N3CCOCC3)ccc2C)CC1	4.55%
CN(C(=O)CSc1cccc[n+]1[O-])C1CCCCC1	-18.5%
C=CCC[C@@H](Cc1ccc(F)cc1)C(=O)O[C@H](CNC(=O)[C@H](CC=C)CC(=O)N(CCO)Cc1ccccc1)c1ccccc1	41.9%
Fc1ccccc1-c1cc2cc3c(cc2cn1)OCO3	14.4%
COc1ccc(C(=O)NCc2ccccc2C)cc1S(=O)(=O)NC1CCCC1	0.604%

Structure (SMILES)	inhibition
N#Cc1c(NC(=O)CCCN2C(=O)c3ccccc3C2=O)oc(-c2ccccc2)c1-c1ccccc1	-2.49%
CC1CCCCC1NC(=O)COc1ccc(C#N)cc1 (configuration not stated)	-1.85%
C[C@H](NS(=O)(=O)c1ccc(Cl)cc1)C(=O)OCC(=O)N1CCOCC1	17.5%
O=C(NN=Cc1ccc(N2CCOCC2)cc1)c1cc2ccccc2cc1O	10.1%
COc1cc(/C=N/O)ccc1OCc1ccc([N+](=O)[O-])cc1	1.34%
Cc1oc2c(F)c(F)c(F)c(F)c2c1S(=O)(=O)Nc1cccc(C(F)(F)F)c1	97.3% (active)
COC(=O)Cc1[nH]n(-c2nc3ccccc3s2)c(=O)c1C(C)=Nc1ccc(OC)cc1	32.2%
c1cncc(-c2nnc3n2C2(CCCCC2)Cc2ccccc2-3)c1	2.64%
O=C(CCc1ccc(S(=O)(=O)N2CCOCC2)cc1)OCC(=O)c1ccc(Br)cc1	7.19%
COc1ccc(OC)c(NC(=O)COC(=O)Cc2ccsc2)c1	-8.27%
CCCCn1c(SCC(=O)NCC2CCCO2)nc2ccc(N3CCOCC3)cc2c1=O (configuration not stated)	34.5%
C[C@@H](CN1CCC[C@H]1CN1C(N)=NC[C@@H]1Cc1ccccc1)N1C[C@@H](Cc2ccccc2)N(CCCC2CCCC2)C1=N	1.15%
O=C1CC(c2ccccc2)=NN1c1ccc([N+](=O)[O-])cc1	101% (active)
Cc1ccc(N2C(=O)N3[C@@H]4c5ccccc5OC[C@@H]4[C@@H](c4ccccc4)[C@@]3(C)C2=O)cc1	-10%
CCN1CCN(CCNC(=O)c2ccc3c(c2)NC(=O)/C(=C\c2ccc(OC)c(OC)c2)S3)CC1	12.1%
COc1ccc2sc(-c3ccccc3OC)c(-c3ccc(OCCN4CCCC4)cc3)c2c1	105% (active)
O=C(CN1C(=O)c2ccccc2C1=O)NCc1ccc(C(=O)O)cc1	12.4%
COc1ccc(C#Cc2c(-c3ccc(OC)cc3)oc3ccc(-c4ccc5c(c4)OCO5)cc23)cc1	-6.59%
CC(C)C(NC(=O)c1c(F)cccc1F)C(=O)NNC(=O)c1ccccc1 (configuration not stated)	-4.36%

Structure (SMILES)	inhibition
CN=C(Nc1cccc(S(=O)(=O)N2CCOCC2)c1)c1ccccc1	-5.3%
Cc1cccc(-n2ncc(C#N)c2-n2cccc2)c1	-10.4%
Cn1c(N)c(C(=O)COC(=O)c2cccc(S(=O)(=O)N3CCOCC3)c2)c(=O)n(C)c1=O	8.64%
CCC1(CC)Cc2ccccc2-c2nc3ccccc3c(=O)n21	1.88%
O=C1CC2(CCCC2)C(=O)N1CN1CCN(S(=O)(=O)c2ccc(F)cc2F)CC1	-4.63%
COc1ccccc1C(=O)COC(=O)COc1ccc(C#N)cc1	2.49%
CCOC(=O)c1cnc(-n2nc(C)cc2C)nc1Nc1cccc(C(C)=O)c1	-9.8%
Oc1ccccc1N1CCN(c2ncnc3sc(-c4ccccc4)cc23)CC1	80.7% (active)
CC(C)(c1ccccc1)c1ccc(OCCN2CCCC2)cc1	91.2% (active)
Fc1ccc(/C=N/Nc2nc(-c3cccnc3)nc3ccccc23)cc1	5.78%
O=C(CS(=O)(=O)c1cn(Cc2cccc(F)c2)c2ccccc12)N1CCCCC1	-3.16%
NC(=O)Nc1ccc(C(=O)OCC(=O)NC2CCCc3ccccc32)cc1 (configuration not stated)	3.37%
Cc1nnsc1C(=O)Nc1cccc(Cl)c1C	4.62%
CCc1cc(C(=O)Nc2nnc(C3CC3)s2)sc1C	-10.9%
O=C1C=C(c2ccc(Cl)cc2)C(=O)N1Nc1ccccc1	107% (active)
CC1(C)C=Cc2c(ccc3c2OC[C@@H](c2ccc(O)cc2O)C3)O1	90% (active)
O=C(COC(=O)/C=C/c1ccc(Br)o1)Nc1cccc(S(=O)(=O)N2CCOCC2)c1	-14.4%
CCSc1nnc(NC(=O)c2ccc(C)cc2)s1	15.4%
Cc1c(Cl)c([N+](=O)[O-])nn1CCCC(=O)Nc1cc(Cl)ccc1Cl	-11.4%
